Only a selection was taken, and hits are over-represented in it overall.
ER stress surv: protection against thapsigargin ER stress killing – CSM14.1 cells, ATP luminescence, primary screen | CSM14.1 thapsigargin ER stress survival | relative survival (cellular ATP), % at 15 µg/mL (by protocol) | 48,000 compounds, 0.33% hits | AID 1010, 2008;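 active means survival measured by cellular ATP above 50% at 15 µg/ml in the first screen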;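 further: cell death triggered by about 15 µM thapsigargin; ATP read 24 h after thapsigargin was added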
Of the large screens only hits and unclear results are named; the others gave an inactive call.

COC(C(=O)Nc1ccc(Br)cc1C(=O)c1ccccc1Cl)c1ccccc1 (centres undefined)	none
COC(=O)c1[nH]cnc1C(=O)Nc1ccc(Br)cc1C(=O)c1ccccc1	none
Cc1c(C)[n+](=O)c2cc(N3CCN(C)CC3)c(Cl)cc2n1[O-]	none
C=CCN1C(=O)/C(=C\c2cccn2-c2ccc([N+](=O)[O-])cc2)C(=O)NC1=S	none
COC(C(=O)Nc1ccc(Br)cc1C(=O)c1ccccc1)c1ccccc1 (centres undefined)	ER stress surv 72

High-throughput results from PubChem.
